Yp Topo-I inh = Y. pestis Topo-I inhibition via cleavage products; Y. pestis Topo-I cleavage product accumulation, plate reader; AID 504884; hit rate 0.064% among 360,000; activity, % at 10 µM; in the data active = activity above about 50%, passing the limit was not always enough; inconclusive = no clear call, values can overlap the other calls
BioA inh = inhibitors of Mycobacterium tuberculosis BioA enzyme. purified M. tuberculosis BioA enzyme, plate reader. inhibition, % at 9.99 µM. hit rate 0.096% among 360,000; in the data active = inhibition above about 40%; inconclusive = no clear call, values can overlap the other calls
PrP 5UTR inh = inhibition of PrP 5' UTR reporter expression. cell-based PrP 5' UTR mRNA reporter, plate reader. AID 488862. hit rate 0.35% among 340,000. inhibition, % (concentration not given with the values); in the data active = inhibition above about 52%; note: 0 = median of the neutral control wells
FadD28 binding = M. tuberculosis FadD28 bisubstrate binding inhibition; hit rate 0.22% among 360,000; inhibition, % at 12.5 µM; FadD28 bisubstrate probe binding, fluorescence polarization; in the data active = inhibition above about 8.5%, passing the limit was not always enough; inconclusive = no clear call, values can overlap the other calls
PfHsp40 yeast = rescue of PfHsp40-mediated yeast toxicity | growth rescue, % at 12.5 µM | AID 504582 | S. cerevisiae expressing PfHsp40, growth rescue, ATP luminescence | hit rate 0.68% among 340,000; in the data active = growth rescue above about 28%, passing the limit was not always enough; inconclusive = no clear call, values can overlap the other calls;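 note: yeast W303a lacking pdr1 and pdr3 grown in galactose medium; growth measured after three days at 30 °C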
* marks the source's active call; other numbers are inactive results; ? = inconclusive; / = no result given. Rows were chosen to be rich in hits. Some 1.1% of all compounds tested hit in one or more screens of this group.

SMILES	Yp Topo-I inh	BioA inh	PrP 5UTR inh	FadD28 binding	PfHsp40 yeast
CO[C@@H]1CN(C)C(=O)c2ccc(NC(=O)NC(C)C)cc2OC[C@H](C)N(C(=O)C2CCC2)C[C@H]1C	/	-0.6	/	/	/
Cc1ccc(Cl)cc1NC(=O)CSc1sc2c(O)cc(=O)[nH]c2c1C#N	-0.8	-2.5	-17.5	0.9	47.1*
CNC(=O)Nc1cccc(-c2cc(-c3c(Cl)cccc3Cl)no2)c1	-0.2	/	3.7	-22.9	0.0
COC(=O)CC1C(=O)NCCN1C(=O)c1ccc(S(=O)(=O)N2CCOCC2)cc1 (configuration not stated)	0.3	-1.9	-70.5	14.0*	-0.4
CCn1c(=O)c(C(=O)NCCc2ccc(OC)c(OC)c2)c(O)c2ccccc21	-5.5	-1.4	/	2.9	10.2
CC(=O)OCC1OC(n2cc(F)c(=O)[nH]c2=O)C(OC(C)=O)C1OC(C)=O (configuration not stated)	7.6	2.0	-83.2	-4.2	-1.3
CO[C@@H]1CN(C)C(=O)c2ccc(NC(=O)C3CC3)cc2OC[C@@H](C)N(C(=O)c2ccccc2)C[C@@H]1C	/	4.8	/	/	/
O=c1[nH]cnc2c1sc1nc(-c3ccccc3)c3c(c12)CCCC3	9.1	/	-15.7	-3.6	-1.0
CO[C@H]1CN(C)C(=O)c2cc(NC(=O)C3CC3)ccc2OC[C@@H](C)N(CC2CCCC2)C[C@@H]1C	/	3.0	/	/	/
C[C@]12C(=O)N(c3ccccc3)C(=O)N1[C@@H]1c3ccccc3OC[C@@H]1[C@H]2c1ccccc1	15.8	0.2	0.9	-5.6	0.4
O=S(=O)(/C=C/c1ccccc1)NC1CCCCCCC1	20.8	/	-12.4	-1.3	69.6*
Cc1ccc(C(C)C)cc1NC(=O)Nc1ccc([N+](=O)[O-])cc1	-24.1	/	-9.1	-0.7	150.7*
Cc1ccc(-c2csc(NC(=O)c3ccccc3F)c2C(=O)O)cc1	-2.6	/	-10.0	-0.6	33.9*
CC(C)N1CCc2c(sc(NC(=O)c3cc4cc([N+](=O)[O-])ccc4s3)c2C(N)=O)C1	-25.3	0.0	-23.7	14.5*	-0.3
COc1ccc(NC(=O)CN(C)C(=O)/C=C/c2ccc(S(=O)(=O)N3CCCCCC3)cc2)cc1	76.7*	-1.1	-1.2	-4.8	4.7
COc1cc(C)c(C(=O)Oc2cc(C)c(C(=O)O)c(O)c2)c(O)c1	-6.3	0.4	-14.2	-3.6	-0.2
CCC(=O)Nc1nc(C)c(-c2csc(Nc3cccc(C(=O)O)c3)n2)s1	-7.8	/	-2.8	3.6	-0.9
COc1ccccc1C(=O)N1C[C@H]2[C@@H](c3ccccc31)[C@@H](CO)N2CC1CCCC1	/	0.1	/	/	/
CO[C@H]1CN(C)C(=O)c2cc(NC(=O)C3CCCCC3)ccc2OC[C@H](C)NC[C@H]1C	/	-1.9	/	/	/
C[C@@H]1CN([C@@H](C)CO)C(=O)c2cc(NS(C)(=O)=O)ccc2O[C@H]1CN(C)C(=O)Nc1ccc(C(F)(F)F)cc1	/	-2.5	/	/	/
CN(c1ccccc1)c1nc(N2CCCC2)nc(-n2ccnc2)n1	28.1	2.1	3.3	-1.3	392.9*
CCCC(=O)Nc1ccc2c(c1)OC[C@@H](C)N(Cc1ccccc1OC)C[C@@H](C)[C@H](OC)CN(C)C2=O	/	1.6	/	/	/
Cc1cc2cc(CNC(=O)Nc3ccc(Cl)c(Cl)c3)ccc2n1C	-30.8	-2.4	-20.0	12.7*	0.4
Cc1ccc([C@H]2C(C(=O)O)=CC[C@@H](c3ccc(Cl)cc3)N2S(=O)(=O)c2ccc(C)cc2)cc1	7.9	1.0	8.0	-4.9	46.1*
CCC(=O)N1[C@@H](CO)[C@@H]2c3ccccc3N(S(=O)(=O)c3ccccc3C)C[C@@H]21	/	-4.0	/	/	/
SMILES	Yp Topo-I inh	BioA inh	PrP 5UTR inh	FadD28 binding	PfHsp40 yeast
CC(NC(=O)c1ccc(F)cc1)c1ccc2c(c1)CCCC2 (configuration not stated)	20.0	/	-16.1	-5.6	0.2
CCCCc1cn(C[C@H]2CC[C@@H]([C@@H]3CC[C@H](Cn4cc(CCCC)nn4)O3)O2)nn1	5.1	0.9	-16.6	-0.8	-0.2
CCCC(=O)NC(c1ccccc1OC)c1ccc2cccnc2c1O (configuration not stated)	1.4	/	30.1	0.0	374.0*
Cc1sc2c(c1C)C(O)=C(C(=O)Nc1ccccc1)S(=O)(=O)N2C	3.7	/	-7.1	-1.3	153.2*
COc1ccc(N2C(=O)C(Cl)=C(Nc3ccccc3O)C2=O)cc1	-8.7	1.0	-17.5	-3.7	82.1*
CC(C)(C)c1nnc(NS(=O)(=O)c2cc(Cl)ccc2Cl)s1	10.4	-0.3	-17.2	-1.8	2.4
